# Legend:
# Test in all cases: DAPPL (digital affinity profiling via proximity ligation, sequencing); 10 mM Tris-HCl pH 7.5, 50 mM NaCl, 1 mM DTT, 4% glycerol, room temperature, 30 min; GST-TFs on glutathione beads, 16-mer random dsDNA library, 0.1% formaldehyde crosslink after washing; high values mean tight binding
# FLI1 = target: T1, FLI1 (Homo sapiens, UniProt Q01543 1-452); settings: protein: recombinant; tags: N-terminal GST; dsDNA, one strand shown
# T1 sequence: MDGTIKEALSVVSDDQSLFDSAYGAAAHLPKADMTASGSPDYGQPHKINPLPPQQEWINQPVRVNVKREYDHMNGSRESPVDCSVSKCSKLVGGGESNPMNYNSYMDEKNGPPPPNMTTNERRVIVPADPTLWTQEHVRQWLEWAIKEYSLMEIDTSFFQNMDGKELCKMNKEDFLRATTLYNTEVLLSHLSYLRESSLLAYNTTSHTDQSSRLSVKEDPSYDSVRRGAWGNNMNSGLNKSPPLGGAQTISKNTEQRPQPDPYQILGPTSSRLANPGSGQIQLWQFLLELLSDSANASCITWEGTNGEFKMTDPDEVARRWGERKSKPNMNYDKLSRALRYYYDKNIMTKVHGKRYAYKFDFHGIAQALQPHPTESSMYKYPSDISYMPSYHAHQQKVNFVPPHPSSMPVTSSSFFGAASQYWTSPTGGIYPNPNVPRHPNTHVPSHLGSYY
# Procedure, shortened: (§1)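 Pools of DNA-barcoded human transcription factors, expressed in yeast as GST fusions on glutathione beads and combined with a tag-only sample, were incubated with 200 nmole of a 16-mer random double-stranded DNA library. Incubation took 30 min at room temperature in Tris/NaCl/DTT/glycerol buffer and was followed by washing, 0.1% formaldehyde crosslinking, proximity ligation (BsaI/T4 ligase, 1 h, 37 °C), PCR amplification and sequencing on an Illumina NextSeq500. Binding signal is the ratio of a hexamer's read frequency for a factor to its frequency for the tag-only sample.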
# ELK1 = target: T2, ELK1 (Homo sapiens, UniProt P19419 1-428); settings: protein: recombinant; tags: N-terminal GST; dsDNA, one strand shown
# T2 sequence: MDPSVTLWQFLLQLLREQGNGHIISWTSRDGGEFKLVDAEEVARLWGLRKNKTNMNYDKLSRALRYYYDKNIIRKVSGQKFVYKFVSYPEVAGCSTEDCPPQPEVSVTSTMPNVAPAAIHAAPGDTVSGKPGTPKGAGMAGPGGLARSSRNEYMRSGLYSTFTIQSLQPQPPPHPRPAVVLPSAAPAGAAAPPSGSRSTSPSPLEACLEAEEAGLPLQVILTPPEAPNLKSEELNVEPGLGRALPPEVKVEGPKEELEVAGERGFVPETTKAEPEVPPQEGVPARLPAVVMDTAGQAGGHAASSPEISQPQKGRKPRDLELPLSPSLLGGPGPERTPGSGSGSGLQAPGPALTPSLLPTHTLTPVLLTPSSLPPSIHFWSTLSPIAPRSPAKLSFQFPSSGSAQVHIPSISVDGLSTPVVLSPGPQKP
# Procedure, shortened: as §1
# GABPA = target: T3, GABPA (Homo sapiens, UniProt Q06546 1-454); settings: protein: recombinant; tags: N-terminal GST; dsDNA, one strand shown
# T3 sequence: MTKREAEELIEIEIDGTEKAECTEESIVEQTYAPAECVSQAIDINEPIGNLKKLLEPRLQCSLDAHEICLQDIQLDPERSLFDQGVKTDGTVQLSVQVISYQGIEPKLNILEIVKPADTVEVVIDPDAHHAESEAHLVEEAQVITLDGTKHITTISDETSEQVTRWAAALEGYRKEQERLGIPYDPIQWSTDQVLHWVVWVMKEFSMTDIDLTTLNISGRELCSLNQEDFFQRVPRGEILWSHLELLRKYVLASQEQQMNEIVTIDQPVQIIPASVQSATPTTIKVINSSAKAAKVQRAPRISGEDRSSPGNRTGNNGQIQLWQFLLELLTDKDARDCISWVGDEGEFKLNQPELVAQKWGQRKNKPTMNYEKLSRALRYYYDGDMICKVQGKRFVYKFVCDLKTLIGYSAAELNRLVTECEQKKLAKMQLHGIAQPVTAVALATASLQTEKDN
# Procedure, shortened: as §1
# ERG = target: T4, ERG (Homo sapiens, UniProt P11308 1-479); settings: protein: recombinant; tags: N-terminal GST; dsDNA, one strand shown
# T4 sequence: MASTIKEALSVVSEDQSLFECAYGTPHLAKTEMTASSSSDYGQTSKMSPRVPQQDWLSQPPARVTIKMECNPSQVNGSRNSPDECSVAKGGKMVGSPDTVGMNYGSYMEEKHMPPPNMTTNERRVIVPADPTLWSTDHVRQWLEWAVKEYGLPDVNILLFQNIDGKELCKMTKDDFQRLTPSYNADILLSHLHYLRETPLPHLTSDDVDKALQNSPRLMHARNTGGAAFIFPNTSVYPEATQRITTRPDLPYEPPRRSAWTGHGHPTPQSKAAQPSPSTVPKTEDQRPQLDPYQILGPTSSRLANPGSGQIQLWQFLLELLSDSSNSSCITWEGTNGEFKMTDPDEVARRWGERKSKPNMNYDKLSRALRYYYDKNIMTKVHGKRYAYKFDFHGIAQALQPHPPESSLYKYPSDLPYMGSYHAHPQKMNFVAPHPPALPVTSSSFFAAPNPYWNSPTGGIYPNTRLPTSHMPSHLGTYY
# Procedure, shortened: as §1
# ELF1 = ELF1 (Homo sapiens, UniProt P32519 1-619); settings: protein: recombinant; tags: N-terminal GST; dsDNA, one strand shown
# Procedure, shortened: as §1
# EHF = target: T5, EHF (Homo sapiens, UniProt Q9NZC4 1-300); settings: protein: recombinant; tags: N-terminal GST; dsDNA, one strand shown
# T5 sequence: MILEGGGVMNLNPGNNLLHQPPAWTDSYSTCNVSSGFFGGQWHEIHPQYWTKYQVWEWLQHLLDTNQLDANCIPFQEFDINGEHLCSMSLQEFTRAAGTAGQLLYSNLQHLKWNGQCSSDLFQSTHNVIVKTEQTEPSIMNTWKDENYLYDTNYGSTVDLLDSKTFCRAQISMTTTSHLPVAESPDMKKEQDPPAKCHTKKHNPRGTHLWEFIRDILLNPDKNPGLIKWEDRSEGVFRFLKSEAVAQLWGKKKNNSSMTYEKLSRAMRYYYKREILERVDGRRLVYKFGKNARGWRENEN
# Procedure, shortened: as §1
# SPI1 = SPI1 (Homo sapiens, UniProt P17947 1-270); settings: protein: recombinant; tags: N-terminal GST; dsDNA, one strand shown
# Procedure, shortened: as §1
# SPIB = SPIB (Homo sapiens, UniProt Q01892 1-262); settings: protein: recombinant; tags: N-terminal GST; dsDNA, one strand shown
# Procedure, shortened: as §1
# ELK3 = target: T6, ELK3 (Homo sapiens, UniProt P41970 1-407); settings: protein: recombinant; tags: N-terminal GST; dsDNA, one strand shown
# T6 sequence: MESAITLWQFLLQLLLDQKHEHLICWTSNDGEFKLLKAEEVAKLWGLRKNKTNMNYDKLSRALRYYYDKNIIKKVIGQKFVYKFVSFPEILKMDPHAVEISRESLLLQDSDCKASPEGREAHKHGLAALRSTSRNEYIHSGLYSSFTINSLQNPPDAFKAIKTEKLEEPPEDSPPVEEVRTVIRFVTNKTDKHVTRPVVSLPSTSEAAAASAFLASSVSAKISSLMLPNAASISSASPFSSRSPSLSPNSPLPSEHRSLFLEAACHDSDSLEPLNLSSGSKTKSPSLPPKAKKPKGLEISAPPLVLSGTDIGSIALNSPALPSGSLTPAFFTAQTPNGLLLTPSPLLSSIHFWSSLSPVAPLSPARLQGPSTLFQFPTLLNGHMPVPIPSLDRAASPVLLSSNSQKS
# Procedure, shortened: as §1
# FEV = target: T7, FEV (Homo sapiens, UniProt Q99581 1-238); settings: protein: recombinant; tags: N-terminal GST; dsDNA, one strand shown
# T7 sequence: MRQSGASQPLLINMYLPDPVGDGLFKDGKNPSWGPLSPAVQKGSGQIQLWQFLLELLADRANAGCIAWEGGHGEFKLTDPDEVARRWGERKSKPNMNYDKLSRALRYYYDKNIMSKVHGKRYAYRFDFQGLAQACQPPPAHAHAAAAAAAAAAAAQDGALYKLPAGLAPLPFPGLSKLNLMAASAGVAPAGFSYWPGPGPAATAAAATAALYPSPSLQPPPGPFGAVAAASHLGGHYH
# Procedure, shortened: as §1
# ETV5 = ETV5 (Homo sapiens, UniProt P41161 1-510); settings: protein: recombinant; tags: N-terminal GST; dsDNA, one strand shown
# Procedure, shortened: as §1
# HSF1 = HSF1 (Homo sapiens, UniProt Q00613 1-529); settings: protein: recombinant; tags: N-terminal GST; chain copies: 3; dsDNA, one strand shown
# Procedure, shortened: as §1
# SPIC = target: T8, SPIC (Homo sapiens, UniProt Q8N5J4 1-248); settings: protein: recombinant; tags: N-terminal GST; dsDNA, one strand shown
# T8 sequence: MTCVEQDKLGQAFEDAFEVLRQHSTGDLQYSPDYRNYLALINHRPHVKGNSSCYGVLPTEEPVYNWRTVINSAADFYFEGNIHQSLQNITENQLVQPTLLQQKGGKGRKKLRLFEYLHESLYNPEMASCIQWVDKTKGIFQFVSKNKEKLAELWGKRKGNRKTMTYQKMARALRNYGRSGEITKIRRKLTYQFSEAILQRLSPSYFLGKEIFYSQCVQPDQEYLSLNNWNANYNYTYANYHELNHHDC
# Procedure, shortened: as §1
# ELF4 = ELF4 (Homo sapiens, UniProt Q99607 1-663); settings: protein: recombinant; tags: N-terminal GST; dsDNA, one strand shown
# Procedure, shortened: as §1
# ELK4 = target: T9, ELK4 (Homo sapiens, UniProt P28324-2 1-405); settings: protein: recombinant; tags: N-terminal GST; dsDNA, one strand shown
# T9 sequence: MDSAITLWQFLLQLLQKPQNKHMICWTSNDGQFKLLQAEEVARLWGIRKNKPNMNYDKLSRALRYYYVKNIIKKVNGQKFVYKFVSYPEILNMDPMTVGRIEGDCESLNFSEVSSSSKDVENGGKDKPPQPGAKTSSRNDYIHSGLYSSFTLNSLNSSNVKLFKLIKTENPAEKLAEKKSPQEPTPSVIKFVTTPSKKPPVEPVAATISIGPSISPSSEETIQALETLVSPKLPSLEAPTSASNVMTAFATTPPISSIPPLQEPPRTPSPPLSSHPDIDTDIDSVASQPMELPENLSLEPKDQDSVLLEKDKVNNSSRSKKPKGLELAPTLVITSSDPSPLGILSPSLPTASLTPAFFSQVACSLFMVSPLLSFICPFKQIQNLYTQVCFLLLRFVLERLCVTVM
# Procedure, shortened: as §1
# ETV2 = target: T10, ETV2 (Homo sapiens, UniProt O00321 1-342); settings: protein: recombinant; tags: N-terminal GST; dsDNA, one strand shown
# T10 sequence: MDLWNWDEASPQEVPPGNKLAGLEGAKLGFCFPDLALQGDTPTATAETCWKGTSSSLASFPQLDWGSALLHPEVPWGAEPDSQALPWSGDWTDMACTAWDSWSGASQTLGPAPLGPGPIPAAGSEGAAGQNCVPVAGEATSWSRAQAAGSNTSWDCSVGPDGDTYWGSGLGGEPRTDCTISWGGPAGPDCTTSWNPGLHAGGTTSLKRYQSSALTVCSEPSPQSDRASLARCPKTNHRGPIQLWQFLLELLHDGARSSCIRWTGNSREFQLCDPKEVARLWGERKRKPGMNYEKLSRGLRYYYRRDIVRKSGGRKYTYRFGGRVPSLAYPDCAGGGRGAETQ
# Procedure, shortened: as §1
# ELF3 = target: T11, ELF3 (Homo sapiens, UniProt P78545 1-371); settings: protein: recombinant; tags: N-terminal GST; dsDNA, one strand shown
# T11 sequence: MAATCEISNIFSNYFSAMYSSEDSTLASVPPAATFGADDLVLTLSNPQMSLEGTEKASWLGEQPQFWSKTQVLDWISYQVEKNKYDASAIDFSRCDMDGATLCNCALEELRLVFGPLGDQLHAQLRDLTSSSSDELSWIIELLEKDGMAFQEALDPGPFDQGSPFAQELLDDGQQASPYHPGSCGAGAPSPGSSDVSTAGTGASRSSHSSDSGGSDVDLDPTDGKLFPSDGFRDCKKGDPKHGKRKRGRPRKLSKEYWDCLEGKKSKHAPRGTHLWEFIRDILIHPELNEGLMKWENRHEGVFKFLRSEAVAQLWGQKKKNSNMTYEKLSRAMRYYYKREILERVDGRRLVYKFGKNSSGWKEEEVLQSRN
# Procedure, shortened: as §1
# CRX = CRX (Homo sapiens, UniProt O43186 1-299); settings: protein: recombinant; tags: N-terminal GST; dsDNA, one strand shown
# Procedure, shortened: as §1
# ETV1 = ETV1 (Homo sapiens, UniProt P50549 1-477); settings: protein: recombinant; tags: N-terminal GST; dsDNA, one strand shown
# Procedure, shortened: as §1
# Sequence of CRX (O43186 whole entry): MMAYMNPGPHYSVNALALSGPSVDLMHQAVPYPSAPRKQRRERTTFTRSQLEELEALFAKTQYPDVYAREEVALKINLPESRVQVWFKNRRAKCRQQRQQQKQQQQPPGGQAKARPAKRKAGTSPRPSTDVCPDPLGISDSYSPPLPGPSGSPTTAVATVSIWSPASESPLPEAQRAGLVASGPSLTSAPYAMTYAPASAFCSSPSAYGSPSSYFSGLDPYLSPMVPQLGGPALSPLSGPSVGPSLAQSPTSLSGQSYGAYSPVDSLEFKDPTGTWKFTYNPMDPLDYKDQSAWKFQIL
# Sequence of HSF1 (Q00613 whole entry): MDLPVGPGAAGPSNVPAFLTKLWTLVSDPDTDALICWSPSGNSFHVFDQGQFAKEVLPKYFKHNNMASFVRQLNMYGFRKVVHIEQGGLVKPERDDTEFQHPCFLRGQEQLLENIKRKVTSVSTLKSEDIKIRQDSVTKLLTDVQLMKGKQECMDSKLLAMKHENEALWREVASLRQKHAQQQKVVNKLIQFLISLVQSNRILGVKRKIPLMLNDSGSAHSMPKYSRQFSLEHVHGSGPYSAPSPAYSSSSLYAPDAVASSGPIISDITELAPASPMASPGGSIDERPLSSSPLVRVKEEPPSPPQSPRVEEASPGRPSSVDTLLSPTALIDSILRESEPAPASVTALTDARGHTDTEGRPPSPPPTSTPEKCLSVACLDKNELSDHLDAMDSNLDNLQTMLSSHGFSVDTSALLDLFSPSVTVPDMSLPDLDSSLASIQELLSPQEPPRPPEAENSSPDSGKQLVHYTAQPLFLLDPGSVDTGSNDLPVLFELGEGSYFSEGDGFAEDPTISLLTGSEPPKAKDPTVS
# Sequence of ELF4 (Q99607 whole entry): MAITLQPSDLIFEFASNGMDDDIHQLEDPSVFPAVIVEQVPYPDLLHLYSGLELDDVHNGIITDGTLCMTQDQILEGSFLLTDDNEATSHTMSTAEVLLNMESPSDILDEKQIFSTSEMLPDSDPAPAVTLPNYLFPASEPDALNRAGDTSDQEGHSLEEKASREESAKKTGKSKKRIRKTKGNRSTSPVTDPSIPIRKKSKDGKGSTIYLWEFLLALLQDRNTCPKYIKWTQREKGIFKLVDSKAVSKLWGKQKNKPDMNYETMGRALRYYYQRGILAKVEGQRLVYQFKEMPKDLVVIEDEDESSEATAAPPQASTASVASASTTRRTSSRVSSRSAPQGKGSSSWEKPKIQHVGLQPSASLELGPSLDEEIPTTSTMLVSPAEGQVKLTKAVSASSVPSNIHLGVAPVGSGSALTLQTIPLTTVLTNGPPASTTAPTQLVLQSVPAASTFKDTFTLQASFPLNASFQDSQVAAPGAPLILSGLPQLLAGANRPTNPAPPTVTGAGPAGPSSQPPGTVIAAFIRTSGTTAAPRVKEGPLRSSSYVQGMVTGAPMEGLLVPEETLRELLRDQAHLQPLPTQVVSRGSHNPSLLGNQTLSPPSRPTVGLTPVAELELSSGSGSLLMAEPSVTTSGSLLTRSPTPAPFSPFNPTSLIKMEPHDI
# Sequence of ELF1 (P32519 whole entry): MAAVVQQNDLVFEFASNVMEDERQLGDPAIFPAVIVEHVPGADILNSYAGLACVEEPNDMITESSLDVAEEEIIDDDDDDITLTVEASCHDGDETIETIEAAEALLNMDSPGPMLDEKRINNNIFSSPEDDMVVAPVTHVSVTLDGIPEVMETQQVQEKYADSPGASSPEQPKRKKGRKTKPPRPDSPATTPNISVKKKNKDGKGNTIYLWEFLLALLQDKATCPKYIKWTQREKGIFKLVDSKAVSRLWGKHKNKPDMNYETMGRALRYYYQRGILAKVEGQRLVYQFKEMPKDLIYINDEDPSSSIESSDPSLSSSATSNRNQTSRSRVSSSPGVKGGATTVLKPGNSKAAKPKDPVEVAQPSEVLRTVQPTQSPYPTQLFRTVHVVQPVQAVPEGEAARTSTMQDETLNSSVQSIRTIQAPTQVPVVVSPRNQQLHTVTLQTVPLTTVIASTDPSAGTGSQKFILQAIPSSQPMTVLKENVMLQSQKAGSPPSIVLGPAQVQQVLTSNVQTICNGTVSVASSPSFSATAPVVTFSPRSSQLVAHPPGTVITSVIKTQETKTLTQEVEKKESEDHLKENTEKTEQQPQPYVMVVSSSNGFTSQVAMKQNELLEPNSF
# Sequence of ETV1 (P50549 whole entry): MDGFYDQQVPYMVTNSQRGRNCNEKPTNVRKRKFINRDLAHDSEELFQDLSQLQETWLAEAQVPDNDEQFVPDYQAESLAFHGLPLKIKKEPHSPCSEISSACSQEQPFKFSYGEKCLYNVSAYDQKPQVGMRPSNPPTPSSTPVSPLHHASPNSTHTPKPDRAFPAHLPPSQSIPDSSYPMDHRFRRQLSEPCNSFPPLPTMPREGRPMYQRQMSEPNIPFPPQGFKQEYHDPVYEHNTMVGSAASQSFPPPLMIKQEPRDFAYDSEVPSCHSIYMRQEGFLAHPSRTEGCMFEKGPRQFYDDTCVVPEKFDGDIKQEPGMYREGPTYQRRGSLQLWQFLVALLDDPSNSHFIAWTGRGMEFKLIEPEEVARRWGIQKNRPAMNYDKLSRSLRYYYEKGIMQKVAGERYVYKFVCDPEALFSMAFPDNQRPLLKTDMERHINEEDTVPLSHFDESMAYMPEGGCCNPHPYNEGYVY
# Sequence of SPIB (Q01892 whole entry): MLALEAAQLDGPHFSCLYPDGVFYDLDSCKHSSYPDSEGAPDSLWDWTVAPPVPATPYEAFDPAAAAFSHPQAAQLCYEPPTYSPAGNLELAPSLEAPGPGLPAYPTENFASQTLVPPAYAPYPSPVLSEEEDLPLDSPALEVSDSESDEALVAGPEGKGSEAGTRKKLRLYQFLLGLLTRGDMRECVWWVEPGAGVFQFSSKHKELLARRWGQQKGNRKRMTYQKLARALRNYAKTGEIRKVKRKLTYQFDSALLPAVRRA
# Sequence of ETV5 (P41161 whole entry): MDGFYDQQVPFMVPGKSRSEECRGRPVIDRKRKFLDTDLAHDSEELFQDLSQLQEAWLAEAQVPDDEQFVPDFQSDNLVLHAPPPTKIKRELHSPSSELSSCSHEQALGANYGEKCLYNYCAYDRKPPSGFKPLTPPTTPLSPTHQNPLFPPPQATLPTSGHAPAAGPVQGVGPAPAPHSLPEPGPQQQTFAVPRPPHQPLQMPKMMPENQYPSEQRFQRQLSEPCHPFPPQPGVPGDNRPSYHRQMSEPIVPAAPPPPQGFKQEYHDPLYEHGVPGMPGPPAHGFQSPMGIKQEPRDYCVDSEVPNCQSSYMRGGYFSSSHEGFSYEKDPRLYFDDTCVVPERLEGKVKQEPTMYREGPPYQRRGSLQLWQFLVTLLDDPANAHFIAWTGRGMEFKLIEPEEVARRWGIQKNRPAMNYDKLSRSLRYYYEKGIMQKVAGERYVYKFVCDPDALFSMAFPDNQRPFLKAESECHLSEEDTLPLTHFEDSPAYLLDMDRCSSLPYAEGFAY
sequence,measurement,setting,value
CGAAAA,binding signal,FLI1,"1.07 fold enrichment (6-mer frequency, TF over GST control)"
same,binding signal,ELK1,"1.07 fold enrichment (6-mer frequency, TF over GST control)"
same,binding signal,GABPA,"1.17 fold enrichment (6-mer frequency, TF over GST control)"
same,binding signal,ERG,"1.06 fold enrichment (6-mer frequency, TF over GST control)"
same,binding signal,ELF1,"1.05 fold enrichment (6-mer frequency, TF over GST control)"
same,binding signal,EHF,"1.14 fold enrichment (6-mer frequency, TF over GST control)"
same,binding signal,SPI1,"1.1 fold enrichment (6-mer frequency, TF over GST control)"
same,binding signal,SPIB,"1.04 fold enrichment (6-mer frequency, TF over GST control)"
same,binding signal,ELK3,"1.01 fold enrichment (6-mer frequency, TF over GST control)"
same,binding signal,FEV,"1.04 fold enrichment (6-mer frequency, TF over GST control)"
same,binding signal,ETV5,"1.13 fold enrichment (6-mer frequency, TF over GST control)"
same,binding signal,HSF1,"1.85 fold enrichment (6-mer frequency, TF over GST control)"
same,binding signal,SPIC,"1.07 fold enrichment (6-mer frequency, TF over GST control)"
same,binding signal,ELF4,"1.11 fold enrichment (6-mer frequency, TF over GST control)"
same,binding signal,ELK4,"1.12 fold enrichment (6-mer frequency, TF over GST control)"
same,binding signal,ETV2,"1.04 fold enrichment (6-mer frequency, TF over GST control)"
same,binding signal,ELF3,"1.01 fold enrichment (6-mer frequency, TF over GST control)"
same,binding signal,CRX,"1.12 fold enrichment (6-mer frequency, TF over GST control)"
same,binding signal,ETV1,"1.06 fold enrichment (6-mer frequency, TF over GST control)"

# — PMC7862700, “An all-to-all approach to the identification of sequence-specific readers for epigenetic DNA modifications on cytosine”
